In the library only some 3.9% were active in any assay of this set; here they are far more common.
GDH-TPI counter-1: GDH-TPI coupled enzyme inhibition counter-screen. GDH-TPI coupled enzyme counterscreen, NADH absorbance. inhibition, % at 4.8 µM. 360,000 compounds, 1.2% hits; in the data active = inhibition above about 30%;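 also: 0% = DMSO wells and 100% = wells lacking the enzyme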
BH1578 lux ind: inducers of Vibrio cholerae quorum light production without autoinducers. V. cholerae BH1578 lux reporter, luminescence, 6 h. 350,000 compounds, 0.16% hits. activation, % at 18.7 µM; in the data active = activation mostly above about 9.7%, no sharp cut-off
CCHFV vOTU inh: CCHFV vOTU protease inhibition | inhibition, % at 11.5 µM | AID 651958 | 370,000 compounds, 0.55% hits | Pep-AMC fluorescence; in the data active = inhibition above about 30%; also: 0% = vehicle wells with enzyme and 100% = no enzyme wells
Mtb FBA inh: inhibitors of M. tuberculosis fructose-bisphosphate aldolase; 360,000 compounds, 2.3% hits; P9WQA3; purified M. tuberculosis FBA, fluorescence read-out; inhibition, % at 1 µM;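 also: 0% = vehicle and 100% = reference inhibitor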
Target sequence (P9WQA3 whole entry, looked up): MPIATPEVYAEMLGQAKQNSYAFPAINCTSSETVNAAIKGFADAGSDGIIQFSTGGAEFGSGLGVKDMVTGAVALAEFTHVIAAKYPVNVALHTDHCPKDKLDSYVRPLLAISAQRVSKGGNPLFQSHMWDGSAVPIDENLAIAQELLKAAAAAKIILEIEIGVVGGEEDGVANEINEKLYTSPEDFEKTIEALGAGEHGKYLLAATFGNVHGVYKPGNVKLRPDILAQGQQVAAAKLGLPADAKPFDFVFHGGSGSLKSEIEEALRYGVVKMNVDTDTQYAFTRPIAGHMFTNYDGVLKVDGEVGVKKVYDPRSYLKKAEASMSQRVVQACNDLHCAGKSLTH
Mtb FBA confirm: Mtb FBA inhibition, confirmed; shares compounds with Mtb FBA inh; purified M. tuberculosis FBA, fluorescence read-out; inhibition, % at 1 µM; 5,600 compounds, 78% hits; AID 651616;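 also: 0% = vehicle wells and 100% = reference inhibitor wells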
GDH-TPI counter-2: counter-screen for M. tuberculosis FBA inhibitors: GDH-TPI coupled enzyme inhibition; shares compounds with Mtb FBA inh; GDH-TPI coupled enzyme counterscreen, fluorescence; inhibition, % at 1 µM; 5,600 compounds, 81% hits; AID 652141; in the data active = inhibition above about 10%
GDH-TPI dose: inhibits GDH-TPI coupling enzymes in dose response. shares compounds with Mtb FBA inh. GDH-TPI coupled enzyme assay, fluorescence, artifact counterscreen. IC50, µM. 170 compounds, 79% hits. AID 652145; call rule not given here
* = called active by the depositor; i = inactive; . = no result given; + = active, no number. Rule as the data show it, unless noted: active = inhibition above about 27%; inactive = the rest.

SMILES	GDH-TPI counter-1	BH1578 lux ind	CCHFV vOTU inh	Mtb FBA inh	Mtb FBA confirm	GDH-TPI counter-2	others
CCn1c(SCC(=O)N2CCOCC2)nnc1-c1cccs1	5.8	-7.1	0.9	70.2*	141.5*	116.8*
COc1ccc(SC2=C[C@@]3(O)CC[C@@H](O)[C@@](Sc4ccc(OC)cc4)(C2=O)[C@H]3O)cc1	.	.	-1.2	.	.	.
Clc1ccc(-c2nnc(-c3ccco3)o2)cc1	5.3	-3.3	-0.6	71.9*	+	+
NS(=O)(=O)c1ccc(CCNC(=O)c2coc3ccccc3c2=O)cc1	-0.4	-3.6	9.7	27.8*	154.8*	98.6*
COc1ccc(S(=O)(=O)N2CCC(C(=O)NCCC(=O)Nc3ccc(Cl)cc3)CC2)cc1	10.3	i	3.9	1.0	.	.
CCN(CC)C(=O)COc1ccc2c3c(c(=O)oc2c1C)CCCC3	10.4	1.4	-24.3	63.7*	+	+
CCn1c(/C=C/c2ccccc2)nc2ccccc21	65.2*	0.9	-58.7	57.6*	+	+
COc1cccc(OC)c1C(=O)NC(=S)Nc1ccc(S(=O)(=O)Nc2nccs2)cc1	7.4	-0.2	4.8	3.3	.	.
Cc1ccc(-c2nc3c(c(=O)[nH]c(=O)n3Cc3ccccc3)n2Cc2ccccc2)o1	10.4	-0.1	-7.6	38.3*	152.6*	133.0*
Cc1c(C(=O)OCC(C)C)[nH]c2c1C(=O)CC(c1ccco1)C2 (stereo not given)	7.9	-0.4	19.6	3.6	.	.
Cc1nnc(CN(C)C(=O)CC2C(=O)NCCN2Cc2ccccc2C)o1 (stereo not given)	2.6	-7.1	-2.9	0.7	.	.
CCCCCn1c(=N)c(S(=O)(=O)c2ccc(Cl)cc2)cc2c(=O)n3cccc(C)c3nc21	4.5	-0.9	.	2.0	.	.
CCN(CC)CCn1c(-c2ccccc2)nc(=S)c2c1CC(C)(C)OC2	25.9	-0.3	16.3	-2.4	.	.
CC(C)CN(CC(C)C)C(=O)c1cc2c(=O)n3ccccc3nc2s1	4.4	i	-61.6	59.0*	+	194.5*
CCC(=O)Nc1cc2nn(-c3ccc(C)cc3)nc2cc1C	12.7	0.3	-13.6	6.5	.	.
CSc1ccc(/C=C/C(=O)OCC(=O)NC2CCCC2)cc1	41.1*	1.2	-60.8	61.3*	+	+
CCC(C)n1c(/C=C/c2ccccc2)nc2ccccc21 (stereo not given)	17.5	0.8	-21.9	32.9*	52.6*	31.9*
CCOc1ccc(/C(O)=C2\C(=O)C(=O)N(CCOCCO)C2c2ccccc2OC)cc1 (stereo not given)	21.8	-1.7	-5.4	-2.6	.	.
COc1cccc(NC(=O)Cc2nnc(SCC(=O)c3ccccc3)n2C)c1	5.3	i	13.4	83.4*	160.6*	122.4*
CCOC(=O)c1ccc(CC(=O)c2ccc(O)cc2O)o1	18.9	i	4.1	0.3	.	.
CCOc1ccccc1C(=O)Oc1ccc2ccc(=O)oc2c1	-8.6	i	-203.0	66.2*	83.3*	81.1*
O=C(Nc1nnc(S(=O)(=O)N2CCOCC2)s1)c1ccccc1Cl	9.1	-0.2	8.1	1.2	.	.
O=c1/c(=C/c2ccccn2)sc2n1CN(c1ccccc1)CN=2	23.6	3.9	5.5	-1.4	.	.
O=C(COC(=O)c1cc(S(=O)(=O)N2CCCCC2)ccc1Cl)NC1CCCCC1	-10.1	-0.4	4.0	-2.1	.	.
O=C(Oc1ccc2ccc(=O)oc2c1)C1CCCCC1	7.5	-0.4	-184.0	108.4*	+	+
SMILES	GDH-TPI counter-1	BH1578 lux ind	CCHFV vOTU inh	Mtb FBA inh	Mtb FBA confirm	GDH-TPI counter-2	others
Cc1ccc(C2=NN3C(=O)c4ccccc4C3C2)cc1 (stereo not given)	11.7	-1.4	-1.2	4.4	.	.
Cc1cc(/C=N\NC(=O)CC(=O)NC2CCCCC2)c(C)n1-c1cccc(Cl)c1Cl	10.2	-0.2	7.5	6.8	.	.
COc1ccc2cc3cc(C(=O)N4CCN(C5CCCCC5)CC4)oc3nc2c1	8.6	-0.5	.	50.2*	23.2	4.8	GDH-TPI dose=1.66*
COCCCn1c(C(=O)Nc2ccc3c(c2)OCO3)cc2c(=O)n3ccccc3nc21	4.3	-0.4	2.0	-2.4	.	.
O=C(OCC(=O)N1CCOCC1)c1ccccc1O	-5.2	-0.3	2.8	0.5	.	.
CCOC(=O)c1cc(C#N)c(SCC(=O)O)[nH]c1=O	16.7	i	-8.3	42.5*	32.3*	22.5*
C[N+]1(CC(=O)OCCCc2ccccc2)CCCCC1	-2.5	-0.3	8.3	30.1*	59.9*	41.7*
Cc1ccc(S(=O)(=O)N2CCC(C(=O)NNC(=O)c3ccccc3O)CC2)cc1C	-3.6	i	12.0	29.7*	+	+
COc1ccc(Cl)cc1C(=O)NC1=NCCS1	7.3	0.0	-13.5	2.5	.	.
COc1ccc2c(c1)cc(C(=O)N[C@H](C(=O)N1CCC[C@H]1C(=O)O)C(C)C)n2C	10.8	-0.6	-30.3	106.1*	159.2*	112.8*
CCCOC(=S)NC(=O)c1sc2ccccc2c1Cl	-4.6	-7.0	1.6	1.1	.	.
Cc1cccn2c(=O)c3cc(C(=O)NC4CCCC4)c(=N)n(C4CCCCC4)c3nc12	6.0	-0.3	-30.0	67.4*	14.2	2.7	GDH-TPI dose=0.772*
CCOc1ccccc1C(=O)Nc1ccc(S(=O)(=O)Nc2cc(OC)nc(OC)n2)cc1	3.8	-0.5	9.2	1.1	.	.
CC(=O)Nc1ccc(S(=O)(=O)Nc2nc3ccccc3nc2Cl)cc1	-2.9	i	-1.4	-1.0	.	.
COc1ccc(OC)c(/C=N/Nc2nc(C)cc(=O)[nH]2)c1	22.4	i	-37.0	49.1*	194.2*	173.4*
COc1ccc(OC)c(/C=C/C(=O)N(C)CC(=O)Nc2cc(C)ccc2C)c1	6.6	-0.6	-62.4	28.7*	34.0*	28.8*
CC(C)NC(=O)N(C)C[C@H]1Oc2ccc(NC(=O)Nc3ccc4c(c3)OCO4)cc2C(=O)N([C@H](C)CO)C[C@@H]1C	-16.3	-1.4	-1.6	-5.2	.	.
O=C(c1ccc(F)cc1)N1CCN(c2cc(=O)[nH]nc2-c2ccccc2)CC1	6.8	-0.4	4.4	0.5	.	.
CC(=O)c1c(O)ccc2c(-c3ccccc3)cc(=O)oc12	0.8	-3.6	6.6	7.2	.	.
CCOC(=O)c1c(-c2ccccc2)oc2ccc(OCC(O)CN(C)C)cc12 (stereo not given)	6.0	-0.2	-48.3	47.9*	43.5*	32.2*
COc1ccc(N2C(=O)c3ccccc3NC2c2ccc(OC)c(CSc3ccccn3)c2)cc1 (stereo not given)	10.6	-0.6	4.2	21.6	.	.
CC(C)Cn1c(/C=C/c2ccccc2)nc2ccccc21	38.8*	-2.7	-19.1	77.9*	91.8*	66.7*

Screening data as filed in PubChem BioAssay.
